The values below come from PubChem BioAssay.

Each structure is given as a SMILES string.

For the test, the system named is Noggin (protein binding on small-molecule microarray). Briefly: Noggin binders on small-molecule microarray, primary screen, biochemical, 635/667 nm fluorescence (AID 1095).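 Also: score merges 667 nm feature fluorescence with signal to noise over triplicate slides.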 The conditions noted are these: 635 nm fluorescence, higher = more signal.
With `CCc1oc(CC[C@@H](CO)NC(=O)NCCn2cc(C3(O)CCCCC3)nn2)c(C(=O)OC)c1C(=O)OC`, the composite z-score amounted to 1.39.
For `O=C1C2C=CC(C(O)c3c(F)cccc3Cl)N(Nc3ccccc3)C2C(=O)N1c1ccccc1` (stereo not given) the value was 0.461; for `COc1ccc(C(=O)Nc2ccc(CN3C(=O)[C@@]4(O[C@@H](CCO)[C@H]([Si](C)(C)c5ccc(OC)cc5)[C@H]4C)c4ccccc43)cc2)cc1`, 1.49.
For `CC(C)c1ccc(NN2C(C(O)c3cc(C(F)(F)F)cc(C(F)(F)F)c3)C=CC3C(=O)N(c4ccccc4)C(=O)C32)cc1` (stereo not given) the value was -0.722; for `CC(=O)NCCCC[C@@H]1NC(=O)[C@@H]2C[C@H](C(=O)NCCCCCCNC(=O)CS)[C@H](c3cccc(OCCO)c3)N2C1=O`, 0.452.
Next, `O=C1c2ccccc2[C@@]2(Cc3ccccc3N(CCN3CCOCC3)C2=O)[C@H](c2ccc(CO)cc2)N1Cc1ccccc1`: -0.0855; `CCCCCN1CC=CC23O[C@@H]4/C=C\CCCOC(=O)C4[C@H]2C(=O)N(C(CO)C(C)C)[C@@H]3C1=O` (stereo not given in full): 0.0296.
Take `CN1C(=O)[C@]2(Cc3ccccc3)N=C(c3ccc(OCCCO)cc3)O[C@@H]2c2ccccc21`: the composite z-score stood at 1.34.
For `COc1ccc(CCNC(=O)[C@@H]2c3ccccc3C(=O)N(C3Cc4ccccc4C3)[C@H]2c2ccc(CO)cc2)cc1` the value was -0.155.
In turn, `COc1cc2c(cc1OC)CN(C(=O)[C@H]1[C@@H]3C(=O)O[C@@H](c4ccccc4)[C@@H](c4ccccc4)N3[C@@H](c3ccc(O)cc3)[C@]13C(=O)Nc1ccc(C#CC4=CCCCC4)cc13)CC2` showed a composite z-score of 1.12.
Next, `CCCC=C(CCC)[C@@H](NS(=O)(=O)c1cccs1)c1ccc(C(=O)OC)cc1`: -0.213.
Next, `C[C@@]1([C@@H](NC(=O)c2ccccc2)c2ccc(-c3ccccc3)cc2)C[C@H]1C1CCCCC1`: -0.992; `C=CCC(OC(C)=O)[C@@H]1[C@@H](N(Cc2ccc(-c3cccc(C(F)(F)F)c3)o2)C(=O)Cc2ccc(F)cc2)c2cc(OCCCO)ccc2N1C(=O)Cc1ccc(OC)cc1` (stereo not given in full): -0.137.
With `COC(=O)c1c(CC[C@@H](CO)NC(=O)N[C@@H](C)Cn2cc(C3(O)CCCCC3)nn2)oc(C(C)=O)c1C(=O)OC`, the composite z-score was found to be 1.16.
For `C=CCC(OC(C)=O)[C@@H]1[C@@H](N(Cc2ccc(-c3cccc(C(F)(F)F)c3)o2)C(=O)c2ccc(-c3ccccc3)cc2)c2cc(OCCCO)ccc2N1C(=O)c1ccc(-c2ccccc2)cc1` (stereo not given in full) the value was -0.29; for `COCCOC(=O)N1C(=O)[C@@]2(c3cc(C#Cc4ccc(OC)cc4)ccc31)[C@H](C(N)=O)[C@H]1C(=O)O[C@H](c3ccccc3)[C@H](c3ccccc3)N1[C@@H]2c1ccccc1OCCO`, 1.55; for `CCN(CC)c1ccc(N2CC=CC34O[C@@H]5/C=C\CCCOC(=O)C5[C@H]3C(=O)N(CCO)[C@@H]4C2=O)cc1` (stereo not given in full), -0.715.
For `CC(C)N1C(=O)[C@@]2(Cc3ccccc31)c1ccccc1C(=O)N(C1CCCCC1)[C@H]2c1ccc(CO)cc1` the value was 0.79; for `CN(C)C(=O)[C@]1(Cc2ccccc2CN=[N+]=[N-])N=C(c2ccc(OCCCO)cc2)O[C@@H]1c1ccccc1CN=[N+]=[N-]`, 1.18; for `O=C1c2ccccc2[C@](Cc2ccccc2I)(C(=O)NC2CC2)[C@H](c2ccc(CO)cc2)N1Cc1ccccc1`, 0.133.
For `COCCOC(=O)N1C(=O)[C@@]2(c3cc(C#CC4(O)CCCCCC4)ccc31)[C@H](c1ccc(O)cc1)N1[C@H](c3ccccc3)[C@H](c3ccccc3)OC(=O)[C@H]1[C@@H]2C(=O)Nc1nc2ccccc2s1` the value was 1.59.
Regarding `C=CCOC(=O)[C@H]1[C@@H]2C(=O)O[C@@H](c3ccccc3)[C@@H](c3ccccc3)N2[C@@H](c2ccc(OCCOC(=O)[C@@H]3C[C@@H]4C(=O)N5CCC[C@H]5C(=O)N4[C@@H]3c3cccc(OCCO)c3)cc2)[C@]12C(=O)Nc1ccccc12`, the composite z-score was 0.98.
Next, `C#CCN(CC=C(C)C)[C@H](CO)c1ccccc1`: 0.223; `C=C[C@H](COC(C)=O)N(C(=O)OC(C)(C)C)S(=O)(=O)c1ccc(Br)cc1`: 1.09; `COc1ccc(C(O)C2C=CC3C(=O)N(c4ccccc4)C(=O)C3N2Nc2ccccc2F)cc1OCc1ccccc1` (stereo not given): -0.0436.
For `CCOC(=O)C1=CCC(c2ccc(C)cc2)N(S(=O)(=O)c2ccc(C)cc2)C1` (stereo not given) the value was -0.0866; for `COCC(=C=CC[C@H](O)c1ccccc1OCCO)C[C@H](O)c1cc(Cl)cc(Cl)c1O`, 0.653; for `COCCOC(=O)N1C(=O)[C@@]2(c3cc(C#CC4=CCCCC4)ccc31)[C@H](C(=O)Nc1nc3ccccc3s1)[C@H]1C(=O)O[C@H](c3ccccc3)[C@H](c3ccccc3)N1[C@@H]2c1ccccc1OCCO`, 0.883.
Next, `CC(C)C[C@@H]1NC(=O)[C@H]2C[C@@H](C(=O)NCCCCCCN)[C@@H](c3ccc(O)cc3)N2C1=O`: 0.696; `COCCCNC(=O)[C@@]1(Cc2ccccc2)N=C(c2ccc(OCCCO)cc2)O[C@H]1c1ccccc1`: -0.416.
`CN(C)C(=O)[C@]1(Cc2ccccc2N=[N+]=[N-])N=C(c2ccc(OCCCO)cc2)O[C@@H]1c1ccccc1` gave a composite z-score of 1.21.
Next, `CN1C(=O)C2C=CC(C(O)c3ccccc3)N(Nc3ccccc3)C2C1=O` (stereo not given): -1.09; `CCOC(=O)C[C@H]1[C@H](OC(=O)Cc2ccc3c(c2)OCO3)[C@@H](NC(=O)c2ccc(-c3ccccc3)cc2)c2cc(OCCCO)ccc2N1C(=O)Cc1ccc(OC)cc1`: 0.185; `O=C1c2ccccc2[C@](Cc2ccccc2I)(C(=O)NC2CC2)[C@H](c2ccc(CO)cc2)N1C1CCCCC1`: 0.62.
Next, `C=CCOC(=O)[C@@H]1[C@H]2C(=O)O[C@H](c3ccccc3)[C@H](c3ccccc3)N2[C@H](c2ccc(OCCOC(=O)[C@@H]3C[C@@H]4C(=O)N5CCC[C@H]5C(=O)N4[C@@H]3c3ccc(O)cc3)cc2)[C@@]12C(=O)Nc1ccc(I)cc12`: 1.51.
